# Source: PubChem BioAssay (NCI)
# This is part of a sample that, as a whole, favours compounds with a hit. Of some 79,000 tested, about 15% had one in any assay. Values without a mark were called inactive. Rule as the data show it: active = growth inhibition above about 70%; inactive = the rest. Where a SMILES comes first, the peptide text is derived from it. The star is where a group is joined. Boc = CC(C)(C)OC(=O)*
# Test: NCI Yeast Anticancer Drug Screen. Data for the rad50 strain (AID 155);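 also: 0% = growth of vehicle-only cultures of the same strain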
# Settings: S. cerevisiae rad50 strain growth inhibition; at 50.0 µM; hits give high values
# Summary of the method: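 Cells are treated with compound, grown, and their growth is then scored against vehicle-only cultures of the same repair-deficient yeast strain.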
row,SMILES,growth inhibition [%]
1,CC(C)[C@@H]1CC[C@@H](C)C[C@H]1OC(=O)/C=C1\C(C(=O)O[C@@H]2C[C@H](C)CC[C@H]2C(C)C)[C@H]2C=C[C@@H]1O2 (stereo not given in full),-6.15
2,COc1cc([N+](=O)[O-])ccc1NC(=O)C(Br)C(Br)c1ccccc1 (stereo not given),11.7
3,COc1ccc(C(=O)c2ccc(Cl)cc2)c(O)c1OC,-5.85
4,Cc1cc(=O)[nH]c(NN2C(Cl)C(=O)C2c2cccc(Cl)c2)n1 (stereo not given),-5.85
5,COC(=O)CNC(=O)C(CC(C)C)NC(=O)C(CC(C)C)NC(=O)OC(C)(C)C (stereo not drawn) (Boc-Leu-Leu-Gly-OMe; configuration not given here),42.2
6,CCC1(C)OC(C)CC(C)(C)O1 (stereo not given),0.65
7,OCc1ccccc1CO,-19.6
8,Oc1ccc(Br)cc1C1Nc2ccccc2S1 (stereo not given),0.65
9,CN(C(=N)N)c1ccc(C(=O)Oc2ccc([N+](=O)[O-])cc2)cc1,14.8
10,CC1(C)OC(C(CCl)OS(C)(=O)=O)C(C(CCl)OS(C)(=O)=O)O1 (stereo not given),4.2
11,Nc1cc2c(cc1Br)-c1cc(Cl)c(Cl)cc1C2=O,-5.75
12,COc1cc(-c2c(C)c(C)nc(OC)c2C#N)cc(OC)c1OC,-1.05
13,CCCCCN(CCCCC)C(C)=O,6.85
14,O=C1C(c2ccccc2Cl)[C@H]2CC=C[C@H]2N1O (stereo not given in full),-26.1
15,O=S(=O)(Nc1ncccn1)c1ccc(N=NSC2=NC=NC3=NC=NC32)cc1 (stereo not given),21.3
16,O=c1oc2c(CN3CCOCC3)c(O)ccc2c2c1CCCC2,24.8
17,C/C(=N\NC(=S)Nc1ccc(S(=O)(=O)O)cc1)c1ccccn1,21.3
18,Cc1ccc(N=Nc2c(N)nc(N)[nH]c2=O)c(C)c1,14.9
19,CC(=O)N(C(C)=O)C(CS)C(=O)O (stereo not given),4.1
20,O=C1NC(=O)C(=C/C=C/C=C\C2C(=O)NC(=O)NC2=O)C(=O)N1,-15.1

row,SMILES,growth inhibition [%]
1,Nc1ccc2[nH]c(=S)sc2c1,11.2
2,CN(C)c1nc(=Nc2ccc3c(c2)OCO3)ss1,30.5
3,CC1=CC(C)(C)N=C2SC(=O)c3nc4ccccc4c(=O)n3N12,10.7
4,CCCCC1(CO)NC(=O)NC1=O (stereo not given),-4.5
5,CC(O)(CCCCCl)c1nc2ccccc2s1 (stereo not given),20.9
6,COC(=O)/C(C)=C/C=C/C(OC)C(OC(N)=O)/C(C)=C/C(C)C(O)C(CC(C)CC1=C(OC)C(=O)C=C(N)C1=O)OC (stereo not given),5.85
7,COC(=O)CCC(=O)c1ccc(OC)cc1,4.7
8,COc1ccc(-c2cc(=O)c3cc(O)ccc3o2)c(OC)c1OC,8
9,CCC(C)OC(=O)C1C(=O)CC(c2ccccc2)C1c1ccccc1 (stereo not given),-2.2
10,Cc1cc([N+](=O)[O-])ccc1N=NC(=O)NNc1ccc([N+](=O)[O-])cc1C,-0.45
11,Cc1nc(N)[nH]c(=O)c1CCCN=Cc1ccc([N+](=O)[O-])cc1,4.3
12,CNS(=O)(=O)c1ccccc1C(=N)c1ccccc1,-0.3
13,C=C1C(=O)OC2(CCCCC)CCCCC12 (stereo not given),1.95
14,COc1ccc(C(=O)C(c2ccccc2)c2ccccc2)cc1,6.65
15,O=C(O)CCC(=O)c1ccc[nH]1,7.3
16,Nc1nc(N)c2ncn(-c3ccc(Cl)cc3)c2n1,-0.7
17,C=C1CC[N+]2(CCCC)CCCC12 (stereo not given),4.85
18,Clc1cccc(-c2sc(-c3ccsc3)cc2Cc2ccsc2)c1,-21.2
19,CCOC(=O)C(=CNC(=S)c1cccnc1)C(=O)OCC,-23.9
20,C#C/C=C/CC1OC(C(Br)CC)CC(Br)C2CC1O2 (stereo not given),20.6

# Test: NCI Yeast Anticancer Drug Screen. Data for the mec2-1 strain (AID 157)
# Settings: S. cerevisiae mec2-1 strain, at 50.0 µM, hits give high values
# Summary of the method: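 Compounds were applied to mec2-1 yeast cells. Their growth was then compared with that of vehicle-treated cultures to give growth inhibition.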
row,SMILES,growth inhibition [%]
1,CC(C)[C@@H]1CC[C@@H](C)C[C@H]1OC(=O)/C=C1\C(C(=O)O[C@@H]2C[C@H](C)CC[C@H]2C(C)C)[C@H]2C=C[C@@H]1O2 (stereo not given in full),-13.6
2,COc1cc([N+](=O)[O-])ccc1NC(=O)C(Br)C(Br)c1ccccc1 (stereo not given),-5.9
3,COc1ccc(C(=O)c2ccc(Cl)cc2)c(O)c1OC,-6.55
4,Cc1cc(=O)[nH]c(NN2C(Cl)C(=O)C2c2cccc(Cl)c2)n1 (stereo not given),-34.1
5,COC(=O)CNC(=O)C(CC(C)C)NC(=O)C(CC(C)C)NC(=O)OC(C)(C)C (stereo not drawn) (Boc-Leu-Leu-Gly-OMe; configuration not given here),1.65
6,CCC1(C)OC(C)CC(C)(C)O1 (stereo not given),-22.9
7,OCc1ccccc1CO,-15
8,Oc1ccc(Br)cc1C1Nc2ccccc2S1 (stereo not given),6.15
9,CN(C(=N)N)c1ccc(C(=O)Oc2ccc([N+](=O)[O-])cc2)cc1,12.8
10,CC1(C)OC(C(CCl)OS(C)(=O)=O)C(C(CCl)OS(C)(=O)=O)O1 (stereo not given),-6.1
11,Nc1cc2c(cc1Br)-c1cc(Cl)c(Cl)cc1C2=O,-13.8
12,COc1cc(-c2c(C)c(C)nc(OC)c2C#N)cc(OC)c1OC,-13.9
13,CCCCCN(CCCCC)C(C)=O,5.95
14,O=C1C(c2ccccc2Cl)[C@H]2CC=C[C@H]2N1O (stereo not given in full),-39.2
15,O=S(=O)(Nc1ncccn1)c1ccc(N=NSC2=NC=NC3=NC=NC32)cc1 (stereo not given),17.4
16,O=c1oc2c(CN3CCOCC3)c(O)ccc2c2c1CCCC2,21.5
17,C/C(=N\NC(=S)Nc1ccc(S(=O)(=O)O)cc1)c1ccccn1,18.4
18,Cc1ccc(N=Nc2c(N)nc(N)[nH]c2=O)c(C)c1,-4.8
19,CC(=O)N(C(C)=O)C(CS)C(=O)O (stereo not given),-11.8
20,O=C1NC(=O)C(=C/C=C/C=C\C2C(=O)NC(=O)NC2=O)C(=O)N1,-38.4

row,SMILES,growth inhibition [%]
1,Nc1ccc2[nH]c(=S)sc2c1,16.4
2,CN(C)c1nc(=Nc2ccc3c(c2)OCO3)ss1,24.4
3,CC1=CC(C)(C)N=C2SC(=O)c3nc4ccccc4c(=O)n3N12,2.35
4,CCCCC1(CO)NC(=O)NC1=O (stereo not given),-13.9
5,CC(O)(CCCCCl)c1nc2ccccc2s1 (stereo not given),-8.05
6,COC(=O)/C(C)=C/C=C/C(OC)C(OC(N)=O)/C(C)=C/C(C)C(O)C(CC(C)CC1=C(OC)C(=O)C=C(N)C1=O)OC (stereo not given),24.8
7,COC(=O)CCC(=O)c1ccc(OC)cc1,-6.5
8,COc1ccc(-c2cc(=O)c3cc(O)ccc3o2)c(OC)c1OC,16
9,CCC(C)OC(=O)C1C(=O)CC(c2ccccc2)C1c1ccccc1 (stereo not given),-8.4
10,Cc1cc([N+](=O)[O-])ccc1N=NC(=O)NNc1ccc([N+](=O)[O-])cc1C,5.1
11,Cc1nc(N)[nH]c(=O)c1CCCN=Cc1ccc([N+](=O)[O-])cc1,6
12,CNS(=O)(=O)c1ccccc1C(=N)c1ccccc1,-8.25
13,C=C1C(=O)OC2(CCCCC)CCCCC12 (stereo not given),4.1
14,COc1ccc(C(=O)C(c2ccccc2)c2ccccc2)cc1,1.95
15,O=C(O)CCC(=O)c1ccc[nH]1,-23.2
16,Nc1nc(N)c2ncn(-c3ccc(Cl)cc3)c2n1,14.2
17,C=C1CC[N+]2(CCCC)CCCC12 (stereo not given),29.2
18,Clc1cccc(-c2sc(-c3ccsc3)cc2Cc2ccsc2)c1,-20.1
19,CCOC(=O)C(=CNC(=S)c1cccnc1)C(=O)OCC,-37.7
20,C#C/C=C/CC1OC(C(Br)CC)CC(Br)C2CC1O2 (stereo not given),16.8
